Sampled rows, rich in hits. Any-hit rate of the full collection: about 1.2%.
GSH bead fluor – compound fluorescence on glutathione beads, profiling panel, artefact control, biophysical, 488/530 nm, flow cytometry. fluorescence (KMESF) at 10 µM. hit rate 0.25% among 190,000. GSH beads flow cytometry, compound fluorescence 488/530 nm; active compounds read high; in the data active = fluorescence above about 89;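 also: glutathione beads carrying GST-tagged Bcl family fusion proteins plus one bare bead set; values are compound well signal with DMSO vehicle wells as background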
RGS8-Gao reg – RGS8-Galphao binding modulators, primary screen, biochemical, multiplexed bead flow cytometry | Guanine nucleotide-binding protein G(o) subunit alpha (Homo sapiens), P09471 | actives lie on both sides | response (percent of control binding), % at 10 µM | hit rate 0.34% among 220,000 | AID 1423, 2008; in the data active = response below about 60% or above about 140%; inactive = in between;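 also: Galphao activated as the GDP aluminium fluoride complex binding bead-coupled RGS8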
Avidin fluor – green autofluorescence of compounds with avidin beads – biophysical, 488/530 nm, flow cytometry, artefact control, profiling panel; fluorescence (KMESF) at 10 µM; AID 1775, 2009; hit rate 0.38% among 220,000; compound fluorescence 488/530 nm; active compounds read high; in the data active = fluorescence above about 47
RGS7-Gao reg – RGS7-Galphao binding modulators, primary screen, biochemical, multiplexed bead flow cytometry | Guanine nucleotide-binding protein G(o) subunit alpha (Homo sapiens), P09471 | actives lie on both sides | binding response (% of control), % at 10 µM | hit rate 0.35% among 220,000 | AID 1439, 2008; in the data active = binding response below about 49% or above about 150%; inconclusive = no clear call, values can overlap the other calls; inactive = in between;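 also: fluorescent Galphao held in activated GDP-AlF4 state binding bead-coupled RGS7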
RGS16-Gao HTS – modulators of RGS16 binding to Galphao, primary screen, biochemical, human proteins, multiplexed bead flow cytometry. AID 1441, 2008. hit rate 0.38% among 220,000. binding response (% of control), % at 10 µM. bead-based flow cytometry RGS16-Galphao binding, fluorescence; actives lie on both sides;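 also: Galphao activated by GDP with aluminum fluoride before binding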
Target sequence (O15492 whole entry, looked up): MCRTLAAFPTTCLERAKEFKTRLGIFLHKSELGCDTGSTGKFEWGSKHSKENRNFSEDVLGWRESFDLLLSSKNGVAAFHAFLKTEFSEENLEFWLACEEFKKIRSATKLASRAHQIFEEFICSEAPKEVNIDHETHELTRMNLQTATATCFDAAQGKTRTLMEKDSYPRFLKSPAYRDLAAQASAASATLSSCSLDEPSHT
Target sequence (P09471 whole entry, looked up): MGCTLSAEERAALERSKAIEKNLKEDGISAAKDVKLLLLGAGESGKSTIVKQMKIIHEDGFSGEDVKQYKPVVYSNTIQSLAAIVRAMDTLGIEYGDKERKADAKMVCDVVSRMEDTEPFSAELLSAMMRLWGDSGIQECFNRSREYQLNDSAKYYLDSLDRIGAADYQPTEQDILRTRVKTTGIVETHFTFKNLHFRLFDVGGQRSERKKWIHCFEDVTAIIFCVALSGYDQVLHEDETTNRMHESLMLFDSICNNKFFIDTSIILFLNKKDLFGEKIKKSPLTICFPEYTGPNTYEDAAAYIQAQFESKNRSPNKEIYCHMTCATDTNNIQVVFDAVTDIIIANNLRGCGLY
RGS4-Gao reg – modulators of RGS4 binding to Galphao, primary screen, biochemical, multiplexed bead flow cytometry; Guanine nucleotide-binding protein G(o) subunit alpha (Homo sapiens), P09471; actives lie on both sides; binding response (% of control), % at 10 µM; hit rate 0.33% among 220,000; AID 1415, 2008; in the data active = binding response below about 49% or above about 150%; inactive = in between;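 also: fluorescent Galphao activated with aluminum fluoride binding bead-coupled RGS4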
RGS4-Gao HTS – modulators of RGS–Galpha-o binding, primary screen, biochemical, multiplexed beads, flow cytometry, RGS4/7/8/16/19; hit rate 99% among 1,600; multiplexed bead flow cytometry; RGS4–Galpha-o binding response, % at 10 µM; AID 1504, 2009; shares compounds with RGS16-Gao HTS;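 also: fluorescently labeled Galpha-o bound to GDP with aluminium fluoride binding biotinylated RGS beads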
Biotin-avidin – disruption of biotin probe capture by avidin, counter-screen for RGS protein interaction modulators, biochemical, flow cytometry, bead-based; AID 1783, 2009; inhibition, % at 10 µM; 1,700 tested, under 10 active; shares compounds with RGS16-Gao HTS; streptavidin beads, fluorescein-biotin binding;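 active = inhibition above 50%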;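 also: median green fluorescence of gated singlet beads compared with DMSO control wells; 0% = DMSO wells and 100% = complete loss of bead fluorescence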
RGS8-Gao single – RGS8-Galphao binding modulators, confirmation, biochemical, multiplexed bead flow cytometry, single concentration; hit rate 3% among 1,700; bead-based flow cytometry RGS8-Galphao binding, fluorescence; actives lie on both sides; binding response (% of control), % at 10 µM; shares compounds with RGS16-Gao HTS; in the data active = binding response below about 72% or above about 130%; inactive = in between;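 also: Galphao activated as GDP AlF4 complex before binding bead RGS8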
RGS7-Gao single – RGS7-Galphao binding modulators, confirmation, biochemical, multiplexed bead flow cytometry, single concentration; shares compounds with RGS16-Gao HTS; bead-based flow cytometry RGS7-Galphao binding; actives lie on both sides; response (percent of control binding), % at 10 µM; hit rate 7.8% among 1,700; AID 1837, 2009; in the data active = response below about 75% or above about 130%; inactive = in between;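 also: fluorescent Galphao activated with GDP and aluminum fluoride binding bead-coupled RGS7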
RGS16-Gao conf – modulators of RGS16-Galphao protein binding, confirmation, biochemical, single concentration, multiplexed bead flow cytometry; shares compounds with RGS16-Gao HTS; bead-based flow cytometry; actives lie on both sides; response (% of control binding), % at 10 µM; hit rate 4% among 1,700; in the data active = response below about 74% or above about 130%; inactive = in between;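 also: Galphao activated as the GDP aluminium fluoride complex binding bead-coupled RGS16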
RGS4-Gao confirm – modulators of RGS4-Galphao protein binding, confirmation, biochemical, single concentration, multiplexed bead flow cytometry; actives lie on both sides; hit rate 4% among 1,700; shares compounds with RGS16-Gao HTS; AID 1840, 2009; binding response (% of control), % at 10 µM; in the data active = binding response below about 74% or above about 130%; inactive = in between
RGS19-Gao single – regulators of RGS19-Galphao binding, confirmation, biochemical, single point, multiplexed bead flow cytometry; shares compounds with RGS16-Gao HTS; bead-based flow cytometry RGS19-Galphao binding; actives lie on both sides; response (percent of control binding), % at 10 µM; hit rate 5% among 1,700; AID 1841, 2009; in the data active = response below about 50% or above about 160%; inactive = in between;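 also: 100% = no compound control and 0% = blank background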
Active calls of the source: *; u = inconclusive; x = no result given; [ ] = dose if it differs, or a comment. Unless noted, no rule for the calls is given here.

SMILES	GSH bead fluor	RGS8-Gao reg	Avidin fluor	RGS7-Gao reg	RGS16-Gao HTS	RGS4-Gao reg	RGS4-Gao HTS	Biotin-avidin	RGS8-Gao single	RGS7-Gao single	RGS16-Gao conf	RGS4-Gao confirm	RGS19-Gao single
CN1C(=O)/C(=N\OC(=O)c2ccccc2Cl)c2ccccc21	11	101	7	107	100	104	x	x	x	x	x	x	x
Cn1cnnc1SCC(=O)Nc1ccc(OCc2ccccc2)cc1	11	105	27	100	106	102	x	x	x	x	x	x	x
COc1ccc(C(=O)c2c[nH]c(C(=O)NCc3ccco3)c2)cc1	22	18*	1	20*	1.2*	29*	x	-2	103	103	106	101	98
COc1ccc2c(C)cc(SCc3c(C)noc3C)nc2c1	27	154*[activator]	18	117	345	114	114*	x	x	x	x	x	x
CCCc1nc(SCC(=O)c2ccc(OC)cc2)c2ccccc2n1	20	x	x	x	x	x	x	2	102	105	104	103	106
CCC(C)(C)NC(=O)C(c1ccccn1)N(C(=O)c1csnn1)c1ccc(C)cc1 (stereo unspecified)	12	102	12	101	106	102	x	x	x	x	x	x	x
Cc1ccc(S(=O)(=O)NC2(C(F)(F)F)C(=O)Nc3c2c(=O)[nH]c(=O)n3-c2ccccc2)cc1 (stereo unspecified)	5	118	88*	162*[activator]	152	113	113*	-2	101	102	101	102	86
Cc1c(NC(=O)c2cccc(NS(C)(=O)=O)c2)c(=O)n(-c2ccccc2)n1C	x	103	5	u	103	102	x	x	x	x	x	x	x
Cc1cc(C)nc(NS(=O)(=O)c2ccc(NC(=O)c3ccc4c(c3)OCCO4)cc2)n1	10	101	10	99	99	100	x	x	x	x	x	x	x
O=[N+]([O-])c1c(N2CCN(CCO)CC2)nc2ccccn12	x	99	16	u	100	101	x	x	x	x	x	x	x
Cc1ccc(C(=O)NC(O)C(Cl)Cl)cc1 (stereo unspecified)	19	104	2	113	175*[activator]	161*[activator]	x	2	103	103	102	102	107
CC#CC[N+](C)(C)CCCCCCCCCC	x	115	47*	u	156	170*[activator]	x	0	105	107	104	106	107
